This note sets out measurements from the supplement of paper PMC4894684.

Several values for one entry are separate records, joined by “and”; a condition that tells them apart may be missing. Identical values can stand only once. Counter-ions that a name gives are not always drawn. ± gives the standard deviation of the averaged measurements. A value given as a limit tells only on which side of the number the result lay.

This experiment has as its system Toxoplasma gondii RH (in HFF). Nature of the experiment: parasite growth relative to the screen mean (all compounds = 100%); higher = less inhibition of parasite growth. The conditions noted are these: 5 µM; 72 h; oxygen 21 %. In short, it runs like this: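 Each value is parasite growth expressed against the screen mean, averaged over two screens, where the mean of all compounds = 100%. The screen used 5 µM final compound on confluent human foreskin fibroblasts infected with RH β-Gal–GFP Toxoplasma (MOI 1:5) within 2 h and grown 72 h at 21% O2. Parasite number was measured by a CPRG β-Gal assay against in-plate standard curves.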
Turning to `Cc1ccc(Sc2cncc3sc(C(N)=O)cc23)cc1`, the parasite growth was 148 ± 2.4%.

`CCS(=O)(=O)N1CCC[C@@H]2CN3CCc4cc(OC)ccc4[C@@H]3C[C@@H]21` registered a parasite growth of 125 ± 31%.

As for `Cc1ccccc1N=Nc1ccc(NC(=O)c2ccnn2C)c(C)c1`, the parasite growth worked out at 82.7 ± 23%.

`CC1=C(C(=O)OCCN(Cc2ccccc2)c2ccccc2)C(c2cccc([N+](=O)[O-])c2)C(P2(=O)OCC(C)(C)CO2)=C(C)N1` (stereo not drawn) [Efonidipine hydrochloride monoethanolate]: the parasite growth came out at 58 ± 3.9%.

For the compound `C[C@@]1(O)[C@H](O)[C@@H](CO)O[C@H]1n1cnc2c(NC3CCCC3)nc(Cl)nc21`, the parasite growth is 85.3 ± 39%.

On to `OC(CNCC(O)C1CCc2cc(F)ccc2O1)C1CCc2cc(F)ccc2O1` (stereo not drawn) [Nebivolol hydrochloride], for which the parasite growth is 46 ± 23%.

`O=[N+]([O-])c1cccc2c[nH]nc12` registered a parasite growth of 97.2 ± 10%.

On to `O=C1Cc2c([nH]c3ccc(Br)cc23)-c2ccccc2N1` [Kenpaullone], for which the parasite growth came out at 100 ± 12%.

On to `CC(=O)OCCNC(=O)c1cccnc1` [N-[2-(Acetoxy)ethyl]-3-pyridinecarboxamide], for which the parasite growth is 117 ± 13%.

Compound `CCCN(C/C=C/I)C1CCc2cccc(O)c2C1` (stereo not drawn) [8-Hydroxy-PIPAT oxalate] gave a parasite growth of 190 ± 23%.

Turning to `COc1cc2c(cc1OC)-c1cc3nc4ccccc4nc3n1C(C)(C)C2`, the parasite growth is less than 0%.

Consider `O=c1nc2ccccc2c2n1CC(CN1CCN(c3ccccc3)CC1)N2` (stereo not drawn), for which the parasite growth came out at 120 ± 2.4%.

Compound `C=CC(=O)c1ccc2ccccc2c1` returned a parasite growth of 70.4 ± 7.8%.

The compound `CC(C)(C)[N+]([O-])=Cc1ccc(S(=O)(=O)O)cc1S(=O)(=O)O` yielded a parasite growth of 86.3 ± 26%.

Compound `c1ccc(N2CCN(Cc3nc4ccccc4[nH]3)CC2)nc1` [ABT 724 trihydrochloride] showed a parasite growth of 98.1 ± 12%.

`CCC(=O)OCN1C(=O)C=CC1=O` displayed a parasite growth of 124 ± 12%.

As for `CCCCN1CCC(CCC(=O)c2cc(Cl)c(N)cc2OC)CC1`, the parasite growth is 67.2 ± 14%.

In turn, `Cc1nn(-c2ccccc2)c(C)c1C=NN1CCN(Cc2ccccc2)CC1` gave a parasite growth of 141 ± 26%.

Compound `O=C(c1ccc(Nc2nccc(-c3cc4ccccc4s3)n2)cc1)N1CCC(N2CCCC2)CC1` displayed a parasite growth of less than 0%.

`O=c1[nH]nc(Sc2ncc([N+](=O)[O-])s2)n1-c1ccc2c(c1)OCCO2` yielded a parasite growth of 130 ± 46%.

Turning to `NCC(O)(CS(=O)(=O)O)c1ccc(Cl)cc1` (stereo not drawn) [2-Hydroxysaclofen], the parasite growth came out at 132 ± 20%.

`CCCCNc1c(C(=O)OCC)c(C)nc2c1cnn2CC` [Tracazolate hydrochloride] returned a parasite growth of 109 ± 5.9%.

In the case of `Oc1ccc(-c2nc(-c3ccc(F)cc3)c(-c3ccncc3)[nH]2)cc1`, the parasite growth is less than 0%.

Consider `COc1cc(N)c(Cl)cc1C(=O)OCCCN1CCCCC1`, for which the parasite growth was 109 ± 2.2%.

`CCc1c2c(nc3ccc(O)cc13)-c1cc3c(c(=O)n1C2)COC(=O)[C@]3(O)CC` returned a parasite growth of 110.2 ± 0.25%.

For `N[C@@H](Cn1ccc(=O)n(Cc2ccccc2C(=O)O)c1=O)C(=O)O`, the parasite growth was 108% and 93.5%.

Regarding `Cc1cc(Cn2cnc3c2CC(C(=O)O)N(C(=O)C(c2ccccc2)c2ccccc2)C3)ccc1N(C)C` (stereo not drawn), the parasite growth was 130 ± 23%.

`Cc1nnc(-c2ccc3occ(-c4ccc([S+](C)[O-])cc4)c3c2)o1` (stereo not drawn) displayed a parasite growth of 83.7 ± 4.5%.

As for `CCOC(=O)N1CCC(=C2c3ccc(Cl)cc3CCc3cccnc32)CC1` [Loratidine], the parasite growth worked out at 112 ± 4.8%.

As to `COc1ccc(Nc2nccc(NCCO)n2)cc1` [Cardiogenol C hydrochloride], the parasite growth worked out at 122 ± 4.2%.

For the compound `O=C(O)Cc1ccc(OCCNC[C@H](O)c2ccccc2)cc1` [ZD 2079 hydrochloride], the parasite growth is 119 ± 12%.

Consider `Cc1cc(C)c(/C=C2\C(=O)Nc3ccccc32)[nH]1`, for which the parasite growth was 198 ± 12%.

For `COc1cc([C@@H]2c3cc4c(cc3[C@@H](O[C@@H]3O[C@@H]5CO[C@@H](C)O[C@H]5[C@H](O)[C@H]3O)[C@H]3COC(=O)[C@H]23)OCO4)cc(OC)c1O` [Etoposide], the parasite growth was 77.2 ± 18%.

The compound `Cc1cccc(C(=O)NCN2CCN(c3ccccc3C#N)CC2)c1` yielded a parasite growth of 133 ± 7.4%.

Regarding `CCOc1ccc(Nc2nc(-c3c(C)nc4ccccn34)cs2)cc1`, the parasite growth was determined as 127 ± 44%.

With `Cc1nc2c(OCc3ccccc3)cccn2c1CC#N`, the parasite growth came out at 153 ± 7.3%.

Turning to `COC(=O)C1=C(C)NC(C)=C([N+](=O)[O-])[C@H]1c1ccccc1C(F)(F)F`, the parasite growth amounted to 153 ± 8.1%.

The compound `Brc1c(NC2=NCCN2)ccc2nccnc12` gave a parasite growth of 128 ± 24%.
